Experimental findings from PubChem BioAssay AID1159554 (Broad Institute, 2015) are described below.

Out of some 94,000 compounds screened, about 2,100 (2.2%) were called active. The sample as a whole holds a higher share of actives than the screen did. Values without a mark were called inactive. No stated cut-off is given here; in the data, active means activity change below about -80%; inconclusive means no clear call, values can overlap the other calls; inactive means above that.

The nature of the experiment: Dd2 malaria parasite growth inhibition – SYBR Green fluorescence, single dose replicates, primary screen (AID 1159554). The following applies: P. falciparum Dd2 growth, 72 h, at 10 µM, active compounds read low.
As to `O=C(C[C@@H]1CC[C@H]2[C@@H](COC[C@H](O)CN2S(=O)(=O)c2ccccc2)O1)NCCN1CCCC1`, the activity change is -4.83%.

In the case of `CN1C(=O)c2cc(NC(=O)C3CCCC3)ccc2OC[C@H]2O[C@H](CC(=O)NCc3ccccc3F)CC[C@H]21`, the activity change was -16.4%.

With `C[C@H](O)C#Cc1cnc2c(c1)C(=O)N([C@@H](C)CO)C[C@H](C)[C@@H](CN(C)C(=O)c1ccccc1)O2`, the activity change is 20.4%.

For the molecule `Cc1ccccc1-c1ccc2c(c1)O[C@H](CN(C)Cc1ccc(C(=O)O)cc1)[C@@H](C)CN([C@H](C)CO)S2(=O)=O`, the activity change was -8.07%.

Consider `O=C(NC1CCCCC1)N[C@H]1CC[C@H](CCNS(=O)(=O)c2ccc(F)cc2)O[C@H]1CO`, for which the activity change was 24.8%.

For `CN(C)CC#Cc1ccc([C@@H]2[C@H](CO)N3CCCCN(C(=O)NC4CCCC4)C[C@@H]23)cc1`, the activity change is 2.92%.

Regarding `C/C=C/c1ccc([C@@H]2[C@H](CO)N(CC3CCCC3)C23CN(C(=O)CC2CC2)C3)cc1`, the activity change is -85% (active).

On to `O=C(c1ccc(F)cc1)N1CC2(C1)[C@H](c1ccccc1)[C@@H](CO)N2Cc1ccccn1`, for which the activity change was -24.5%.

Take `C[C@H](CO)N1C[C@H](C)[C@@H](CN(C)Cc2cccc(F)c2)Oc2cc(C#CC3CC3)ccc2S1(=O)=O`: the activity change was -15.8%.

Turning to `CCCN(C)C[C@@H]1Oc2cc(-c3cccc(C#N)c3)ccc2S(=O)(=O)N([C@@H](C)CO)C[C@@H]1C`, the activity change is -82.2% (active).

For the molecule `CC(=O)N(C)C[C@@H]1Oc2cc(-c3cncnc3)ccc2S(=O)(=O)N([C@@H](C)CO)C[C@H]1C`, the activity change is 21.6%.

Regarding `COc1ccc2c3c([nH]c2c1)[C@H](CO)N(Cc1ccc(F)cc1)CC31CCN(Cc2ccccn2)CC1`, the activity change was -89.5% (active).

Take `COc1ccc2c3c([nH]c2c1)[C@H](CO)N(S(=O)(=O)c1cn(C)cn1)CC31CCN(CC2CC2)CC1`: the activity change was 1.53%.

Consider `Cc1ccc(S(=O)(=O)N[C@@H]2CC[C@@H](CC(=O)O)O[C@@H]2CO)cc1`, for which the activity change was 10.2%.

Turning to `C[C@@H]1CCCCO[C@H](CN(C)CC2CCCCC2)[C@H](C)CN([C@H](C)CO)C(=O)c2cc(NC(=O)Nc3ccc(F)cc3)ccc2O1`, the activity change is -79.8%.

In the case of `Cc1ccc(S(=O)(=O)N(C)C[C@H]2OCCCC[C@H](C)Oc3ccc(NS(=O)(=O)c4c(C)noc4C)cc3C(=O)N([C@H](C)CO)C[C@@H]2C)cc1`, the activity change was -35.7%.

With `C[C@@H]1CN([C@H](C)CO)C(=O)c2cc(NC(=O)Nc3ccccc3)ccc2O[C@@H](C)CCCCO[C@H]1CN(C)Cc1ccc(C(F)(F)F)cc1`, the activity change was -85.7% (active).

`Cc1noc(C)c1NC(=O)N(C)C[C@H]1Oc2ccc(NC(=O)Cn3cnnn3)cc2CC(=O)N([C@H](C)CO)C[C@@H]1C`: the activity change is 26.5%.

Consider `C[C@H](CO)N1C[C@H](C)[C@@H](CN(C)S(C)(=O)=O)Oc2c(NC(=O)c3ccc(-c4nccs4)cc3)cccc2C1=O`, for which the activity change was -4.15%.

Consider `COc1ccccc1-c1ccc2c(c1)O[C@@H](CN(C)C)[C@H](C)CN([C@H](C)CO)S2(=O)=O`, for which the activity change was -28.9%.

For `COc1ccc(CN(C)C[C@@H]2OCCCC[C@@H](C)Oc3ccc(NC(=O)Nc4ccc(OC)cc4)cc3C(=O)N([C@@H](C)CO)C[C@@H]2C)cc1`, the activity change is -76.5%.

Regarding `CO[C@H]1CN(C)C(=O)c2cc(NC(=O)C3CC3)ccc2OC[C@H](C)N(CC2CCCC2)C[C@@H]1C`, the activity change was -38.7%.

Consider `COc1ccc2c3c([nH]c2c1)[C@@H](CO)N(C(C)=O)CC31CN(C(=O)Nc2ccc(F)cc2)C1`, for which the activity change is -0.229%.

Turning to `CNC[C@H]1Oc2cc(C#Cc3ccccc3)ccc2S(=O)(=O)N([C@@H](C)CO)C[C@@H]1C`, the activity change is -85% (active).

As for `COc1cccc(CNC(=O)C[C@@H]2C=C[C@@H](NC(=O)C3CCC3)[C@@H](CO)O2)c1`, the activity change was 37.9%.

Consider `COc1cccc(CN2CC3(CN(Cc4ccccn4)C3)c3c([nH]c4cc(OC)ccc34)[C@@H]2CO)c1`, for which the activity change was -87.9% (active).

Turning to `CCC(=O)Nc1ccc2c(c1)C(=O)N(C)C[C@H](OC)[C@H](C)CN(C(=O)c1ccccn1)[C@@H](C)CO2`, the activity change was 15.8%.

On to `O=C(C[C@@H]1CC[C@@H]2[C@H](COC[C@H](O)CN2C(=O)c2ccncc2)O1)NCc1cc(F)cc(F)c1`, for which the activity change is 1.9%.

On to `CN(C)CC(=O)N[C@@H]1CC[C@H](CC(=O)O)O[C@H]1CO`, for which the activity change is 14.9%.

On to `Cc1cc(C(=O)Nc2cccc3c2O[C@@H](CN(C)Cc2ccncc2)[C@@H](C)CN([C@@H](C)CO)C3=O)n(C)n1`, for which the activity change is 6.17%.

With `COc1ccc(S(=O)(=O)N2CCCCN3[C@H](CO)[C@@H](c4ccc(C#CC(C)C)cc4)[C@H]3C2)cc1`, the activity change is -38.8%.

Turning to `C[C@@H]1CN([C@@H](C)CO)C(=O)c2cccc(NC(=O)Nc3ccc(F)cc3)c2O[C@@H]1CN(C)C(=O)Nc1ccccc1`, the activity change is -36.1%.

Take `COc1ccc(CN(C)C[C@H]2Oc3ccc(NS(=O)(=O)c4ccc(Cl)cc4)cc3CC(=O)N([C@@H](C)CO)C[C@H]2C)cc1`: the activity change is 12.9%.

In the case of `COc1ccc(NC(=O)N(C)C[C@H]2OCCCC[C@H](C)Oc3ccc(NC(=O)Nc4ccc(C(F)(F)F)cc4)cc3C(=O)N([C@@H](C)CO)C[C@@H]2C)cc1`, the activity change was -39.3%.

For the molecule `Cc1ccccc1S(=O)(=O)NCC[C@@H]1CC[C@H](NC(=O)C2CCCCC2)[C@@H](CO)O1`, the activity change is 7.15%.

For the molecule `Cc1ccc(S(=O)(=O)N(C)C[C@@H]2OCc3ccccc3-c3c(n(C)c4ccccc34)C(=O)N([C@@H](C)CO)C[C@@H]2C)cc1`, the activity change is -89.8% (active).

With `CC(C)C#Cc1ccc([C@H]2[C@@H](CO)N3C(=O)CN(C(=O)Cc4ccccc4)C[C@H]23)cc1`, the activity change was -68.7%.

For `Cc1noc(C)c1NC(=O)Nc1ccc2c(c1)CC(=O)N([C@H](C)CO)C[C@@H](C)[C@@H](CN(C)Cc1ccncc1)O2`, the activity change was 3.85%.

For the molecule `COc1ccccc1S(=O)(=O)N1C[C@@H](O)COC[C@H]2O[C@H](CC(=O)O)CC[C@@H]21`, the activity change was -3.23%.

Consider `C[C@H]1CN([C@@H](C)CO)S(=O)(=O)c2ccc(C#Cc3ccccc3F)cc2O[C@@H]1CN(C)C(=O)c1ccc2c(c1)OCO2`, for which the activity change is -86.6% (active).

For `Cn1cnc(CCNC(=O)C[C@H]2CC[C@@H]3[C@H](COC[C@H](O)CN3C(=O)C3CC3)O2)c1`, the activity change was -3%.

On to `COc1ccc2c3c([nH]c2c1)[C@@H](CO)N(Cc1cc(F)ccc1F)CC31CN(C(=O)C2CCC2)C1`, for which the activity change was -89.2% (active).

Consider `COCCNC(=O)C[C@@H]1C[C@@H]2c3cc(NS(=O)(=O)c4ccccc4)ccc3O[C@@H]2[C@H](CO)O1`, for which the activity change is 18.7%.

For `COc1ccc(NC(=O)Nc2ccc3c(c2)[C@H]2C[C@H](CC(=O)NC4CCCC4)O[C@@H](CO)[C@H]2O3)cc1`, the activity change was 4.95%.

On to `COc1ccc(NC(=O)Nc2ccc3c(c2)C(=O)N([C@@H](C)CO)C[C@H](C)[C@H](CN(C)S(=O)(=O)c2ccccc2)OCCCC[C@@H](C)O3)cc1`, for which the activity change was -87.4% (active).
